PubChem BioAssay (Tox21)
Records with an inconclusive call do not appear. Calls of active or inactive are those of the source. Calls follow the shape of the dose curve; as a rule, active = well fitted curve in the direction sought with a large enough effect in the repeat runs; inconclusive = weak or mixed curves; inactive = no such curve, though single readings can be large; an effect the other way counts as inactive or inconclusive.

Legend:
[1] = qHTS RealTime-Glo MT Cell Viability Assay in HEK293 cells - 16 hour (AID 1224872); also: nearly all actives have a fitted effect of over 50% in size; also: potency is read from the fitted curve at half-maximal effect; as to activity change, negative = cytotoxicity: top concentration of the series differs between compounds
Procedure, shortened: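 Cells + reagent dispensed (600 cells/well, HEK293) → 5 h at 37 C/5% CO2 → 23 nL compound in DMSO pinned → 40 h at 37 C → luminescence read at 0, 8, 16, 24, 32, 40 h.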

[2] = qHTS RealTime-Glo MT Cell Viability Assay in HepG2 cells - 8 hour (AID 1224873); also: nearly all actives have a fitted effect of over 55% in size; also: potency is read from the fitted curve at half-maximal effect
Procedure, shortened: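 HepG2 cells mixed with RealTime-Glo MT reagents (NanoLuc plus cell-permeant prosubstrate) were seeded at 600 cells/well, incubated 5 h at 37 C/5% CO2, then pinned with compounds in DMSO; nonlytic luminescence tracked viability during 40 h treatment.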

[3] = qHTS RealTime-Glo MT Cell Viability Assay in HEK293 cells - 40 hour (AID 1224874); conditions: RealTime-Glo luminescence; max response: hits give low values; also: nearly all actives have a fitted effect of over 50% in size; also: potency is read from the fitted curve at half-maximal effect
Procedure, shortened: (§1)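 qHTS format; HEK293 cells with NanoLuc/prosubstrate reagent, 37 C/5% CO2 for 5 h pre-dosing; compounds 23 nL in DMSO; luminescence at each time point reflects viable cells.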

[4] = A CellTox Green Cytotoxicity Assay to monitor cytotoxicity in HepG2 cells - 16 hour (AID 1224876); also: nearly all actives have a fitted effect of over 45% in size
Procedure, shortened: (§2)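 Continuous culture of HepG2 cells with a membrane-impermeant DNA dye; rising fluorescence marks dead cells. Compound exposure lasted up to 40 h at 37 C, with reads every 8 h from 0 h.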

[5] = qHTS RealTime-Glo MT Cell Viability Assay in HepG2 cells - 32 hour (AID 1224877); also: nearly all actives have a fitted effect of over 55% in size; also: potency is read from the fitted curve at half-maximal effect
Procedure, shortened: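 Real-time, nonlytic viability: 600 HepG2 cells/well mixed with NanoLuc enzyme plus prosubstrate; 5 h settle, compound (DMSO) added by pintool; luminescence monitored over 40 h at 37 C.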

[6] = A CellTox Green Cytotoxicity Assay to monitor cytotoxicity in HepG2 cells - 24 hour (AID 1224878); also: nearly all actives have a fitted effect of over 45% in size
Procedure, shortened: as §2

[7] = A CellTox Green Cytotoxicity Assay to monitor cytotoxicity in HepG2 cells - 40 hour (AID 1224879); also: nearly all actives have a fitted effect of over 40% in size; also: potency is read from the fitted curve at half-maximal effect
Procedure, shortened: as §2

[8] = A CellTox Green Cytotoxicity Assay to monitor cytotoxicity in HEK293 cells - 32 hour (AID 1224881); also: nearly all actives have a fitted effect of over 40% in size
Procedure, shortened: (§3)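 Each value comes from one timepoint of a single continuous run in which HEK293 cells with CellTox Green were exposed to compound for up to 40 h at 37 C, dye fluorescence rising with cell death.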

[9] = A CellTox Green Cytotoxicity Assay to monitor cytotoxicity in HEK293 cells - 24 hour (AID 1224875); also: nearly all actives have a fitted effect of over 45% in size; also: potency is read from the fitted curve at half-maximal effect; as to activity change: series mostly up to about 77 µM
Procedure, shortened: as §3

[10] = qHTS RealTime-Glo MT Cell Viability Assay in HEK293 cells - 0 hour (AID 1224880); also: nearly all actives have a fitted effect of over 45% in size; also: potency is read from the fitted curve at half-maximal effect; as to activity change, negative = cytotoxicity: top concentration of the series differs between compounds
Procedure, shortened: as §1
% is scaled to controls: 0 for no effect and ±100 for the full control effect.

NCC(=O)CCC(=O)O
inactive: Potency [1] | Potency [2] | max response [3] 7.89% | Potency [4] | Potency [5] | Potency [6] | Potency [7] | Potency [8]

COC(=O)C1=C(C)NC(COC(N)=O)=C(C(=O)OC(C)C)C1c1cccc(Cl)c1Cl (stereo unspecified)
active: Potency [1] 26.8 µM | Potency [2] 23.9 µM | Potency [3] 26.8 µM | Potency [5] 19 µM | Potency [10] 2.68 µM
inactive: Potency [9] | Potency [8]

CN(C)CCCN1c2ccccc2Sc2ccccc21
active: Potency [7] 23.9 µM
inactive: Potency [1] | Potency [2] | max response [3] -25.3% | Potency [9] | Potency [5] | Potency [8]

Cc1cccc(C)c1NC(=O)CN(CC(=O)O)CC(=O)O
inactive: Potency [1] | Potency [2] | max response [3] 5.56% | Potency [4] | Potency [5] | Potency [6] | Potency [7] | Potency [10] | Potency [8]

CCCCC1=NC2(CCCC2)C(=O)N1Cc1ccc(-c2ccccc2-c2nn[nH]n2)cc1
inactive: Potency [1] | Potency [2] | max response [3] -1.18% | Potency [4] | Potency [5] | Potency [6] | Potency [7]

CC(C)O.CC(C)O.CCOC(=O)/C=C(\C)O.CCOC(=O)/C=C(\C)O.[Ti]
inactive: Potency [1] | Potency [2] | max response [3] -0.8% | Potency [4] | Potency [5] | Potency [6] | Potency [7] | Potency [10] | Potency [8]

CCCCCCCCCOS(=O)(=O)O
inactive: Potency [1] | Potency [2] | max response [3] 4.38% | Potency [4] | Potency [5] | Potency [6] | Potency [7] | Potency [8]

C/C=C/C(=O)CC
inactive: activity change, negative = cytotoxicity [1] 1.69% [at 15.8 µM] | viability change, negative = cytotoxic [2] 1.2% [at 15.8 µM] | max response [3] 4.11% | cytotoxicity increase [4] -0.573% [at 15.8 µM] | activity change, negative = cytotoxic [5] 0.591% [at 15.8 µM] | cytotoxicity [6] 1.31% [at 15.8 µM] | cytotoxicity increase [7] -0.322% [at 15.8 µM] | activity change, negative = cytotoxicity [10] 9.44% [at 15.8 µM]

CCOC(=O)Cc1cccc2ccccc12
active: Potency [7] 21.9 µM
inactive: Potency [1] | Potency [2] | max response [3] -4.39% | Potency [9] | Potency [5] | Potency [10] | Potency [8]

Cc1ccc(N=Nc2c(O)c(C(=O)O)cc3ccccc23)c(S(=O)(=O)O)c1
inactive: Potency [1] | Potency [2] | max response [3] 1.56% | Potency [4] | Potency [5] | Potency [6] | Potency [7] | Potency [10] | Potency [8]

CN(Cc1ccc(C(C)(C)C)cc1)Cc1cccc2ccccc12
inactive: Potency [1] | Potency [2] | max response [3] -22.5% | Potency [4] | Potency [5] | Potency [6] | Potency [7]

CN1Cc2cc(C(=O)N3CCC(C4CCNCC4)CC3)ccc2NC(CC(=O)O)C1=O (stereo unspecified)
inactive: Potency [1] | Potency [2] | max response [3] 5.98% | Potency [4] | Potency [5] | Potency [6] | Potency [7] | Potency [10] | Potency [8]

CC(=O)c1cccc([N+](=O)[O-])c1
inactive: Potency [1] | Potency [2] | max response [3] 3.17% | Potency [9] | Potency [4] | Potency [5] | Potency [7] | Potency [10] | Potency [8]

ClCCOCCOCCCl
inactive: Potency [1] | Potency [2] | max response [3] 5.38% | Potency [9] | Potency [5] | Potency [10] | Potency [8]

CC(CC=O)c1ccccc1 (stereo unspecified)
inactive: Potency [1] | Potency [2] | max response [3] 0.684% | Potency [4] | Potency [5] | Potency [6] | Potency [7] | Potency [10] | Potency [8]

OC(C#CCN1CCCC1)(c1ccccc1)c1ccccc1
inactive: Potency [1] | Potency [2] | max response [3] -8.96% | Potency [4] | Potency [5] | Potency [7] | Potency [10] | Potency [8]

CCCCCCCCCCCCCCCCOS(=O)(=O)O
active: Potency [9] 19 µM
inactive: Potency [1] | Potency [2] | max response [3] -27.5% | Potency [5] | Potency [10]

CCCCC(=O)OCC(=O)[C@H]1[C@H](C)C[C@H]2[C@@H]3C[C@H](F)C4=CC(=O)C=C[C@]4(C)[C@@]3(F)[C@@H](O)C[C@@]21C
active: Potency [10] 4.77 µM
inactive: Potency [1] | Potency [2] | max response [3] -15.1% | Potency [4] | Potency [5] | Potency [6] | Potency [7] | Potency [8]

CCN(CC)CCNC(=O)c1cc(Br)c(N)cc1OC
inactive: Potency [1] | Potency [2] | max response [3] 10.1% | Potency [4] | Potency [5] | Potency [7] | Potency [10]

C[C@H](CCC(=O)O)[C@H]1CC[C@H]2[C@@H]3CC[C@@H]4C[C@H](O)CC[C@]4(C)[C@H]3C[C@H](O)[C@]12C
inactive: Potency [1] | Potency [2] | max response [3] -23.1% | Potency [4] | Potency [5] | Potency [6] | Potency [7]

CN(C)c1ccc(/C=C/c2ccc([N+](=O)[O-])cc2)cc1
inactive: activity change, negative = cytotoxicity [1] -4.94% [at 6.97 µM] | viability change, negative = cytotoxic [2] -4.05% [at 6.97 µM] | max response [3] -4.38% | cytotoxicity increase [4] 19.5% [at 6.97 µM] | activity change, negative = cytotoxic [5] -4.75% [at 6.97 µM] | cytotoxicity [6] 17.5% [at 6.97 µM] | cytotoxicity increase [7] 16.3% [at 6.97 µM] | activity change, negative = cytotoxicity [10] -5.79% [at 6.97 µM] | cytotoxicity increase [8] 15.1% [at 6.97 µM]

CCOC(=O)C(=O)CCc1ccccc1
inactive: Potency [1] | Potency [2] | max response [3] 0.79% | Potency [4] | Potency [5] | Potency [6] | Potency [7] | Potency [10] | Potency [8]
